High-throughput results as filed in PubChem.
Hits are enriched below; roughly 2.8% of the tested compounds scored in any of these assays.
B2AR ag: agonists of human beta-2 adrenergic receptor inducing internalization; P07550; Am2.2-beta2AR cells, FAP receptor internalization, flow cytometry; response, % (test concentration not listed); 0.43% of 340,000 active; AID 504454;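 active means response above a set limit, near 3 SD of response in nonfluorescent compounds, cut at about 42% in these data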
Target sequence (P07550 whole entry, looked up): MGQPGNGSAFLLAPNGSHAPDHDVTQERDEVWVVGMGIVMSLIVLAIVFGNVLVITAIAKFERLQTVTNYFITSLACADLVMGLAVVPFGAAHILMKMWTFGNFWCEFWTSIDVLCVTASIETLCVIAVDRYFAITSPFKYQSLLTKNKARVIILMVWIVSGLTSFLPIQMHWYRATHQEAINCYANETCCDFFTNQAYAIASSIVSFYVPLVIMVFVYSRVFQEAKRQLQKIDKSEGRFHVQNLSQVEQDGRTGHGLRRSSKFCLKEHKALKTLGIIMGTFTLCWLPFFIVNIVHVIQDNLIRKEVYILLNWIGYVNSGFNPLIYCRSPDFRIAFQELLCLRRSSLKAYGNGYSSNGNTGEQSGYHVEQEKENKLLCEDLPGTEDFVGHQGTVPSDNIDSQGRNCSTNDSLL
CF NFkB inh: cystic fibrosis NF-kB activation inhibition. KKLEB NF-kB-GFP reporter, PAF-induced, GFP fluorescence overnight. AID 588850. inhibition, % at 5 µM. 0.86% of 360,000 active;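 active means at least 50% inhibition at 5 µM, scaled per plate between neutral and stimulator controls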;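 further: PAF is a Pseudomonas aeruginosa culture filtrate used as stimulus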
Peg3 promoter: inhibitors of Peg3 promoter. 1.7% of 360,000 active. HeLa PEG-Prom luciferase reporter, luminescence, overnight. inhibition, % at 20 µM. AID 588405;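 active means inhibition of at least 50% at 20 µM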
HIF-2a inh: inhibitors of HIF-2a. 786-0 RCC cells HIF-2a reporter, luciferase luminescence, overnight. inhibition, % at 18.8 µM. 0.72% of 360,000 active. AID 624352;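 active means inhibition of the luminescence signal of 40% or more relative to plate controls, in a single-dose primary screen at 18.75 µM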
MITF TRPM1 inh: reduces MITF-dependent TRPM1 promoter luciferase signal; SK-MEL-5 TRPM1 promoter luciferase, 24 h; inhibition, % at 12.5 µM; 0.83% of 330,000 active;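 active means mean inhibition across replicates of 60% or more, whatever share of single replicates reaches that level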
KKLEB cytotox: counter-screen for CF NF-kB inhibitors: cytotoxicity; KKLEB CF airway cells viability, ATPlite luminescence, overnight; stronger effect = lower value; cells stimulated with P. aeruginosa culture filtrate; activity change (cytotoxicity), % at 5 µM; 0.36% of 360,000 active;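 active means corrected activity change at or below -50% at 5 µM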
CF NFkB inh conf: confirmation of cystic fibrosis induced NF-kB inhibitors | shares compounds with CF NFkB inh | KKLEB CF airway cells, PAF-induced NF-kB-GFP fluorescence, overnight | inhibition, % at 5 µM | 64% of 1,300 active; in the data active means inhibition above about 40%;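 further: stimulus PAF is a Pseudomonas aeruginosa filtrate and not platelet activating factor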
Mdm2-MdmX confirm: Mdm2/MdmX (human) interaction inhibition, confirmed; SaOS-2 split-luciferase Mdm2/MdmX complementation, luminescence; 99% of 740 active; inhibition, % at 8 µM; shares compounds with HIF-2a inh; AID 504601;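 active means mean inhibition of the luminescence signal across two replicates at or above 26 percent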
HIF-2a inh conf: confirmation of HIF-2a inhibitors; shares compounds with HIF-2a inh; 786-0 RCC cells, HIF-2a luciferase reporter luminescence, overnight; inhibition, % at 18.8 µM; 56% of 1,800 active; AID 651580;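 active means mean inhibition across four replicates of at least 40 percent at the single tested concentration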
HIF-1a cs: counter-screen for HIF-2a inhibitors: HIF-1a inhibition in MiaPaCa-2 cells; AID 651589; inhibition, % at 18.8 µM; 72% of 1,800 active; shares compounds with HIF-2a inh; MiaPaCa-2 HIF-1a luciferase reporter, desferoxamine, overnight;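 active means mean inhibition of the reporter signal across four replicates at the single tested dose of 50% or more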
Numbers stand for hits; 0 = inactive; - = no result given.

SMILES | B2AR ag | CF NFkB inh | Peg3 promoter | HIF-2a inh | MITF TRPM1 inh | KKLEB cytotox | CF NFkB inh conf | HIF-2a inh conf | HIF-1a cs | others
C=C(C(=O)c1ccccc1)C(NC(C)(C)C)c1ccccc1 (stereo not drawn) | 0 | 50.5 | 104.4 | 85.4 | 99.2 | 0 | 0 | 98.3 | 105.4
Cn1c(NCc2ccccc2F)nc2cc(-c3cccc(C(F)(F)F)c3)sc2c1=O | - | 0 | 0 | 0 | - | 0 | - | - | -
O=C(Nc1cccc2c1CCCC2)c1cc(C2CCCCN2C(=O)CCCc2ccccc2)on1 (stereo not drawn) | - | 0 | 0 | 0 | - | 0 | - | - | -
CN(C)CCCOc1ccc(-c2ccc3nncn3c2)cn1 | - | 0 | 0 | 0 | - | 0 | - | - | -
CC(C)c1nc2n[nH]c(N)c2c2c1CCCC2 | 0 | 50.1 | 0 | 0 | 0 | 0 | 0 | - | -
COc1ccc2cc3c(N)nn(C(=O)c4ccc(Cl)c([N+](=O)[O-])c4)c3nc2c1 | 0 | 65.3 | 0 | 0 | 0 | 0 | 0 | - | - | Mdm2-MdmX confirm=96.5
CN(C)/C=C(\C#N)c1nc2ccccc2[nH]1 | 0 | 0 | 0 | 0 | 0 | 0 | - | - | -
c1ccc(N2CCN(c3ncnc4sc5c(c34)CCC5)CC2)cc1 | 0 | 58.8 | 0 | 0 | 0 | 0 | 42.3 | - | -
Cc1cccc(NS(=O)(=O)c2ccc(-c3cnc(C4CC4)o3)cc2)c1C | 0 | 52 | 0 | 42 | 0 | 0 | 87 | 0 | 67
COc1ccc(-c2cc(C(F)(F)F)nc(S(C)(=O)=O)n2)cc1 | 0 | 73.6 | 100.4 | 89.2 | 61.2 | 0 | 57.7 | 0 | 103.0 | Mdm2-MdmX confirm=102.5
Cc1ccc2c(c1)nc1c3ccccc3nc(-c3ccccc3N)n21 | - | 0 | 0 | 0 | - | 0 | - | - | -
CS(=O)(=O)c1ccc(C(=O)OCC(=O)NCc2cccs2)cc1[N+](=O)[O-] | 0 | 89.9 | 108.1 | 83.2 | 85.3 | 0 | 43.4 | 0 | 0
COc1ccc(C(=O)CC(Nc2ccc([N+](=O)[O-])cc2)c2ccc(OC)cc2)cc1 (stereo not drawn) | 0 | 0 | 0 | 0 | 0 | 0 | - | - | -
Cc1ccc(S(=O)(=O)Nc2nc3ccccc3nc2Nc2cccc(S(=O)(=O)N3CCCC3)c2)cc1 | 0 | 68.8 | 0 | 0 | 0 | 0 | 70.8 | - | -
CC(=O)Nc1nonc1-c1nc2ccccc2n1CCC#N | 0 | 0 | 0 | 0 | 0 | 0 | - | - | -
CC(=O)c1ccc2ccccc2c1OC(=O)c1ccncc1 | - | 0 | 0 | 0 | - | 0 | - | - | -
O=C1CN(C(=O)Cn2ncc(Cl)c(Cl)c2=O)c2ccccc2N1 | 0 | 93.5 | 102.6 | 96.0 | 92.8 | 0 | 55.5 | 0 | 105.5
O=C(C=Cc1ccccc1)CC(c1ccccc1)N1CCOCC1 (stereo not drawn) | 0 | 94 | 108 | 70 | 76 | 0 | 0 | 0 | 102
CCCNC(=O)c1cc(C2CCCCN2C(=O)c2ccc(C#N)cc2)on1 (stereo not drawn) | - | 0 | 0 | 0 | - | 0 | - | - | -
COc1ccc(NC(=O)c2ccc([N+](=O)[O-])o2)cc1 | 0 | 50.9 | 0 | 0 | 0 | 0 | 0 | - | -
O=S1(=O)CC(N2CCCCC2)CN1Cc1cn(Cc2cccc(Cl)c2)nn1 (stereo not drawn) | - | - | - | 0 | - | - | - | - | -
CC(C)(C)c1ccc(C(O)c2ncc(-c3cccc(F)c3)[nH]2)cc1 (stereo not drawn) | - | 0 | 0 | 0 | - | 0 | - | - | -
Cc1c(NC(=O)c2ccc3c4c(cccc24)CC3)c(=O)n(-c2ccccc2)n1C | 0 | 0 | 0 | 0 | 0 | 0 | - | - | -
NCC(c1ccco1)c1c[nH]c2ccccc12 (stereo not drawn) | 0 | 0 | 0 | 0 | 0 | 0 | - | - | -
Cc1c(-c2ccccc2)oc2c(C(=O)N3CCN(c4ccc([N+](=O)[O-])cc4)CC3)cccc2c1=O | 0 | 82.2 | 0 | 0 | 0 | 0 | 82.4 | - | - | Mdm2-MdmX confirm=87.0
SMILES | B2AR ag | CF NFkB inh | Peg3 promoter | HIF-2a inh | MITF TRPM1 inh | KKLEB cytotox | CF NFkB inh conf | HIF-2a inh conf | HIF-1a cs | others
COc1ccc(NC(=O)CSc2nc(C)c3c(c2C#N)CCCC3)cc1 | 0 | 0 | 0 | 0 | 0 | 0 | - | - | -
CC(=O)Oc1ccccc1C(=O)C=Cc1cccc([N+](=O)[O-])c1 | 65.4 | 80.0 | 99.4 | 89.1 | 93.5 | 0 | 0 | 93.5 | 102.5
N#CCCn1nc(-c2ccccc2)cc1Nc1ccccc1NC(=O)c1cccs1 | 0 | 0 | 0 | 0 | 0 | 0 | - | - | -
C#CCOCCOCCOCCNc1nc(N2CCN(C(=O)Cn3cc(CCCCN)nn3)CC2)nc(N2CCN(C(=O)Cn3cc(CC(C)O)nn3)CC2)n1 (stereo not drawn) | 0 | 0 | 0 | 0 | 0 | 0 | - | - | -
C[C@H](O)[C@@H]1CN2CCc3c([nH]c4ccc(-c5ccc6c(c5)OCO6)cc34)[C@@H]2C[C@@H]1N(C)C(=O)Nc1ccc(F)cc1 | - | 64.8 | 70.5 | 0 | - | 0 | 52.4 | - | -
CCC12CC1(C(=O)OC)C(=O)N1CCc3c([nH]c4ccccc34)C12 (stereo not drawn) | - | 0 | 0 | 0 | - | 0 | - | - | -
COC(=O)c1cc(=O)n(Cc2cccs2)c(=Nc2ccc(F)cc2)s1 | 0 | 54.6 | 80.6 | 66.5 | - | 0 | 0 | 0 | 106.2
CC(C)CN=C(NS(=O)(=O)c1ccccc1)C(Cl)(Cl)Cl | 0 | 88 | 99 | 92 | 86 | 0 | 93 | 93 | 105
C[C@H]1Cn2cnc(C(=O)Nc3cccc(Cl)c3)c2C(=O)N1 | - | 61.9 | 0 | 0 | - | 0 | 91.1 | - | -
Cc1ccc(NC(=O)Cn2ncc(Cl)c(Cl)c2=O)cc1S(=O)(=O)N1CCCCC1 | 0 | 86.0 | 106.6 | 93.8 | 97.2 | 0 | 0 | 56.9 | 103.1 | Mdm2-MdmX confirm=103.2
CC(C)(C)OC(=O)C[C@@H]1C/C=C\C[C@H](CC(=O)N(CCO)Cc2ccccc2)C(=O)NC[C@@H](c2ccccc2)OC1=O | 0 | 0 | 0 | 0 | 0 | 0 | - | - | -
C=C(C)[C@@H]1C2=CC(C(=O)OC)=C(C[C@H](C(=C)C)[C@H]3O[C@H]3C3=C[C@H]1OC3=O)O2 | - | 68.8 | 103.0 | 87.8 | - | 0 | 0 | 89.1 | 106.4
COc1ccc2cc3c(N)nn(C(=O)c4ccccc4[N+](=O)[O-])c3nc2c1 | 0 | 70.8 | 0 | 0 | 0 | 0 | 93.3 | - | - | Mdm2-MdmX confirm=92.7
Fc1cccc(CNc2ncnc3ccc(-c4ccc5c(c4)OCO5)cc23)c1 | 0 | 0 | 0 | 0 | 0 | 0 | - | - | -
CC(N)c1csc(Nc2nccc(C(F)(F)F)n2)n1 (stereo not drawn) | - | 0 | 0 | 0 | - | 0 | - | - | -
CCCC[C@@H]1CNCCN1CCc1cc(C(F)(F)F)cc(C(F)(F)F)c1 | 0 | 0 | 0 | 0 | 0 | 0 | - | - | -
Cc1nc2ccc(C(=O)NCCCN3CCCC3=O)cn2c1N(C)C(=O)CCc1ccccc1 | - | 0 | 0 | 0 | - | 0 | - | - | -
